These results are taken from PubChem BioAssay (NCI).

Common to all, as to assay: NCI-60 one-dose screen, 48 h (100 = growth as untreated, 0 = no growth, -100 = all killed)
Holding throughout (settings): 10 µM unless noted

Experiment [1] deals with RPMI-8226 leukemia.
Experiment [2] deals with OVCAR-8 ovarian.
For experiment [3], the system named is OVCAR-5 ovarian.
Experiment [4] relates to OVCAR-4 ovarian.
The subject of experiment [5] is SK-OV-3 ovarian.
In experiment [6] the test system is IGROV1 ovarian.
For experiment [7], the system named is OVCAR-3 ovarian.
In experiment [8] the test system is HS 578T breast.
The subject of experiment [9] is NCI/ADR-RES ovarian.
Experiment [10] deals with T-47D breast.
Experiment [11] deals with BT-549 breast.
The test system of experiment [12] is MDA-MB-435 melanoma.
For experiment [13], the system named is SW-620 colon.
The subject of experiment [14] is MCF7 breast.
In experiment [15] the test system is HCT-116 colon.
Experiment [16] has as its system HCC-2998 colon.
The test system of experiment [17] is KM12 colon.

Compounds without any hit were thinned out: in the full panel of roughly 83,000, 20% have a hit.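 Interpretation: 100, growth as untreated; towards 0, rising growth inhibition; 0, no net growth; 0 to -100, cell death. Compounds scoring below 10 were considered active.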 A number with no mark means an inactive call. The source made the active and inactive calls.

For `CC(=O)c1ccc(NC(=O)CSc2nnc(-c3cc(-c4ccc(C)cc4)nc4ccccc34)o2)cc1`, the growth in experiment [1] was 7.74% (active); in experiment [2], 49.3%; in experiment [3], 101%; in experiment [4], -12.5% (active); in experiment [5] it was 81.7%; in experiment [6], 57.3%. Moreover, the growth was 77.4% in experiment [7]; 23.3% in experiment [8]; 60.2% in experiment [9]; 44.8% in [10]; 59.1% in [11]; 80.9% in [12]. Further, the growth in experiment [13] is 28.4%; in experiment [14], 26.6%; in experiment [15] it was -7.47% (active); in experiment [16], 102%; in [17], 72%.
As to `COc1ccccc1Nc1nnc(-c2ccc(Cl)cc2)o1`, the growth was 29.2% in [1]; 60.1% in experiment [2]; 86.5% in experiment [3]; 68.3% in [4]; 47.7% in experiment [5]; 52.8% in experiment [6]. Also, the growth in [7] was 8.06% (active); in [8], 64.5%; in experiment [9], 20.8%; in experiment [10], 32.4%; in experiment [11], 56.9%; in [12], -5.9% (active). In addition, the growth is 20.9% in experiment [13]; 17.1% in experiment [14]; 34.1% in [15]; 82% in experiment [16]; 23.9% in [17].
With `CCCCCCC/C=C/[C@H]1O[C@]23C(=O)C[C@@]4(C[C@@H](OC5OC(CO)C(O)C(O)C5O)C[C@@H]4[C@H]2C=C1C)OC3=O` (stereo partly specified), the growth in experiment [1] was -1.42% (active); in [2], 14.5%; in experiment [3] it was 27.7%; in [4] it was 29.6%; in experiment [5], 71.9%; in [6], 15.9%. In addition, the growth in [7] is 9.92% (active); in experiment [8] it was 61.7%; in experiment [9], -5.53% (active); in experiment [10] it was 25.2%; in experiment [11], -0.665% (active); in [12], 3.95% (active). The growth in experiment [13] was 9.92% (active); in [14], 14.4%; in experiment [15], 1.7% (active); in experiment [16], 31.3%; in [17], 28.6%.
Take `Cc1nccc2c3ccc(OCc4cn(-c5ccc(Cl)cc5)nn4)cc3n(CC(C)C)c12`: the growth is -35.1% (active) in [1]; 25.2% in experiment [2]; 44.2% in experiment [3]; 30.5% in experiment [4]; 24.2% in experiment [5]; 44.4% in experiment [6]. In addition, the growth in experiment [7] was 35.3%; in experiment [8] it was 38.8%; in experiment [9], 14.1%; in experiment [10] it was 14%; in [11], 28.3%; in experiment [12] it was 30.6%. For the same molecule, the growth is 24.4% in [13]; 13% in experiment [14]; 10.8% in [15]; 31.2% in experiment [16]; 19.3% in experiment [17].
Take `O=C1[C@@H](OS(=O)(=O)CC(F)(F)F)[C@H](c2ccc(F)cn2)N1c1cc2c3ccccc3ccc2c2ccccc12`: the growth was 25.1% in experiment [1]; 78.6% in experiment [2]; 104% in [3]; 86.3% in [4]; 95.8% in experiment [5]; 70% in experiment [6]. Further, the growth in experiment [7] was 49.3%; in experiment [8], 68.3%; in experiment [9], 72.2%; in [10], 84.9%; in experiment [11], 66.2%; in [12] it was 30.5%. Besides, the growth was 47.6% in [13]; 64% in experiment [14]; 79.3% in experiment [15]; 105% in experiment [16]; 87% in [17].
Take `CCOC(=O)C1=C(C)n2nc(CC#N)c(C#N)c2NC1c1ccc(CC)cc1` (stereo unspecified): the growth in [1] was 102%; in experiment [2], 104%; in experiment [3], 99.8%; in experiment [4] it was 93.2%; in experiment [5], 98.2%; in experiment [6], 69.9%. Moreover, the growth in experiment [7] is 99.2%; in experiment [8], 115%; in experiment [9] it was 96.9%; in experiment [10], 94.9%; in experiment [11], 85.4%; in experiment [12], 98.5%. In addition, the growth was 97.6% in experiment [13]; 88.7% in [14]; 95.4% in experiment [15]; 97.6% in [16]; 97% in experiment [17].
As to `COc1ccc(-c2cc(C(=O)N3N=C(c4ccc(N)cc4)CC3c3ccc(OC)cc3)c3cc(OC)ccc3n2)cc1` (stereo unspecified), the growth was 16.9% in experiment [1]; 22.1% in experiment [2]; 103% in [3]; 71.9% in experiment [4]; 78.3% in experiment [5]; 50.8% in experiment [6]. Besides, the growth was 22% in experiment [7]; 45.9% in experiment [8]; -8.76% (active) in experiment [9]; 43.4% in experiment [10]; 66.4% in [11]; 3.45% (active) in [12]. In addition, the growth is 30.1% in experiment [13]; 14.2% in [14]; 7.78% (active) in experiment [15]; 91.6% in experiment [16]; 22.5% in experiment [17].
On to `O=C(NCc1ccccc1)c1ccc2c(c1)NC(=O)[C@@H]1CCCN21`, for which the growth is 105% in [1]; 106% in [2]; 100% in experiment [3]; 112% in [4]; 111% in experiment [5]; 104% in [6]. The growth in [7] was 101%; in experiment [8], 90.7%; in experiment [9], 98.3%; in experiment [10] it was 108%; in experiment [11] it was 110%; in [12] it was 99.6%. Also, the growth in experiment [13] is 96.4%; in experiment [14], 85.4%; in experiment [15] it was 105%; in experiment [16], 88%; in experiment [17] it was 84%.
